Out of some 10,000 compounds screened, about 20 (0.2%) were called active. This excerpt belongs to a sample that is enriched for actives. Values without a mark were called inactive.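 How the source made its calls: active means a compound raising TNF-alpha-driven VCAM-1 surface staining, with its hit status upheld on visual or statistical review; inactive means the rest, including hits rejected on review.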

This assay in a line: enhancers of VCAM-1 display on endothelial cells, cell-based, plate reader, pooled HUVEC, TNFa stimulus (AID 455).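 On augmentation: 0% = TNFa plus DMSO wells and 100% = a visually confirmed top hit.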 To be noted: HUVEC TNFa-induced VCAM-1 immunofluorescence; active compounds read high, 100% set by best visually verified hit,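 tested at 5 µM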.
Regarding `N#CCCNCC1(c2ccccc2)CCCC1`, the augmentation entry was “inactive”.

As for `CCOC(=O)c1cc(CC)sc1NC(=O)COC`, the augmentation entry is “inactive”. Turning to `Cc1cc(NC(=O)CCCN2C(=O)c3cccnc3C2=O)no1`, the augmentation was 50.9% (active). As for `CN(Cc1ccccc1)S(=O)(=O)c1ccc(S(=O)(=O)N2CCN(CCC#N)CC2)cc1`, the augmentation entry was “inactive”. As for `O=c1cc(C(F)F)oc2c1ccc1ccccc12`, the augmentation is 97% (active). With `O=C(CSc1nnc2scc(-c3ccccc3)n12)N1CCN(Cc2ccccc2)CC1`, the augmentation entry was “inactive”.

Take `CCc1nc(N[C@@H](Cc2c[nH]c3ccccc23)C(=O)O)c2oc3ccccc3c2n1`: the augmentation result was “inactive”. `O=c1c2[nH]c3ccc(Cl)cc3c2ncn1Cc1ccccn1`: the augmentation was 100% (active). In the case of `O=c1oc2c3c4c(cc2s1)CCCN4CCC3`, the augmentation result was “inactive”. On to `COc1ccc(N2CCN(CCNS(=O)(=O)c3cccc4nsnc34)CC2)cc1`, for which the augmentation result is “inactive”.

As for `CC(=O)Nc1cc(N2C(=O)CCC2=O)ccc1Cl`, the augmentation entry was “inactive”. As for `CCN(CC)c1ccc2cc(-c3nc4ccccc4[nH]3)c(=O)oc2c1`, the figure is 100% (active); as for `CSc1nc2c(ccc3ccccc32)o1`, “inactive”; as for `COc1cc(NC(=O)CN(c2cc(C)cc(C)c2)S(=O)(=O)c2c(C)noc2C)cc(OC)c1`, “inactive”. Turning to `COc1ccccc1NC(=O)NC(N)=O`, the augmentation result was “inactive”. As for `CC(C)(C)c1ccc(OCC(=O)O)cc1`, the entry is “inactive”; as for `CC(=O)c1cccc(NC(=O)N2C3CCC2CC(O)(c2cccnc2)C3)c1` (configuration not stated), “inactive”. To `CC1CCN(C(=O)c2ccc(C(=O)N3CCC(C)CC3)cc2)CC1` belongs “inactive”; to `Cc1ccc2cc3cc(C(=O)NCCN4CCOCC4)oc3nc2c1`, “inactive”; to `CCOc1ccccc1C(=O)Nc1nnc(CC)s1`, “inactive”.

Take `CC1=C(C(=O)OC2CCCC2)C(c2ccc(C)o2)C2=C(CC(c3cccs3)CC2=O)N1` (configuration not stated): the augmentation result was “inactive”.

For the compound `COc1ccccc1C1/C(=C(\O)c2c(C)nc3c(C)cccn23)C(=O)C(=O)N1CCCN(C)C` (configuration not stated), the augmentation result is “inactive”.

For `CCOc1ccccc1N1C(=O)CC(Sc2ncccc2C(=O)O)C1=O` (configuration not stated), the augmentation result was “inactive”.

As for `COC(=O)c1ccc(CSc2nc(-c3ccc(OC)cc3)nc3c2c(=O)n(C)c(=O)n3C)o1`, the augmentation result was “inactive”.

In the case of `O=C(CNC(=O)c1cccs1)NCCN1CCN(c2ccccc2F)CC1`, the augmentation entry was “inactive”. As for `O=C(Nc1cccc2ncccc12)c1ccc2c(c1)OCCO2`, the augmentation was 81% (active).

For the compound `COc1cc2c(cc1OC)-c1cc(OCc3cccnc3)nc(=O)n1CC2`, the augmentation result was “inactive”. To `CCCC(=O)NCCc1cc2c(C)ccc(C)c2[nH]c1=O` belongs “inactive”. With `CCOC(=O)C1=C(C)NC(=O)NC1c1ccc(OCCO)c(OC)c1` (configuration not stated), the augmentation entry was “inactive”. As to `COc1cccc(CNC(=O)C2CCN(S(=O)(=O)c3ccc(F)cc3)CC2)c1`, the augmentation entry is “inactive”. Consider `O=C1CCCN1CCCNc1ncnc2c1[nH]c1ccc(Cl)cc12`, for which the augmentation entry was “inactive”.

On to `C=CCn1c(=O)[nH]c2cc(C(=O)N3CCN(c4cc(C)ccc4C)CC3)ccc2c1=O`, for which the augmentation entry was “inactive”. For the compound `CN(C)c1ccc(C=Nc2ccc(N(C)C)cc2)cc1`, the augmentation entry is “inactive”. As to `O=C(Nc1ccc2c(c1)OCO2)N1CCN(c2ncccn2)CC1`, the augmentation entry was “inactive”. As for `O=C(NC1CCCCCC1)c1cc(S(=O)(=O)N2CCC3(CC2)OCCO3)ccc1F`, the augmentation result was “inactive”. As for `CC1/C(=N/O)C(CN(C)C)C2CC1C2(C)C` (configuration not stated), the entry is “inactive”; as for `O=C(C1CC1)N1CCc2cc(Br)cc(S(=O)(=O)N3CCOCC3)c21`, “inactive”. As to `CC(=O)c1ccccc1NS(=O)(=O)c1c(C)nn(-c2ccccc2)c1C`, the augmentation result is “inactive”.

Consider `O=C(O)CCC(=O)c1c[nH]c2ccccc12`, for which the augmentation result is “inactive”. In the case of `O=C(CN1CCN(Cc2ccc(F)cc2Cl)C1=O)NCCCN1CCOCC1`, the augmentation entry is “inactive”. On to `COC(=O)Cc1cc(=O)[nH]c(Nc2nc3ccccc3o2)n1`, for which the augmentation entry is “inactive”. As to `CCOC(=O)C1=C(c2ccccc2)NC(=O)NC1c1ccc(N(C)C)cc1` (configuration not stated), the augmentation was 63.8% (active). To `Cc1ccc(Br)cc1S(=O)(=O)N1CCN(c2ccccc2)CC1` belongs “inactive”; to `CCN(CC)CCCNS(=O)(=O)c1ccc(OC)cc1`, “inactive”; to `c1coc(Cn2nnnc2CN2CCN(C3CCCC3)CC2)c1`, “inactive”. As for `C=CCn1c(-c2ccc(OC)cc2)nc2ccccc21`, the entry is “inactive”; as for `COc1ccc(NC(=O)CSc2nnc(Cc3cccn3C)n2-c2ccc(F)cc2)cc1`, “inactive”. With `O=C(Nc1ccccc1-c1nc2ccccc2o1)c1ccc2c(c1)OCCO2`, the augmentation result was “inactive”.

In the case of `Cc1ccc(CN2C(=O)CCC2C(=O)NCC2CCCO2)cc1` (configuration not stated), the augmentation result is “inactive”. As for `COc1ccc(CCN2C(=O)CC(N3CCN(S(=O)(=O)c4ccccc4)CC3)C2=O)cc1` (configuration not stated), the augmentation entry was “inactive”. Take `Cc1ccc(S(=O)(=O)NC(=O)c2cc(C)n(CCCn3ccnc3)c2C)cc1`: the augmentation entry was “inactive”.

On to `Cc1ccn2cc(CCNC(=O)CC(C)(C)C)nc2c1`, for which the augmentation result was “inactive”.

Consider `Nc1nc(N2C(=O)C3CC=CCC3C2=O)nn1-c1ccccc1` (configuration not stated), for which the augmentation entry was “inactive”. Turning to `Cc1cccc(C(=O)N2CCN(C(=O)c3cccc(C)c3)C(C)C2)c1` (configuration not stated), the augmentation entry is “inactive”. On to `CCOC(=O)C1C2C=CC3(CN(Cc4ccco4)C(=O)C13)O2` (configuration not stated), for which the augmentation entry was “inactive”.

Consider `COc1ccc(C(=O)CN2C3=NCCCN3c3ccccc32)cc1OC`, for which the augmentation was 71.2% (active). As for `COc1ccc(NC(=O)c2ccco2)cc1NC(=O)c1cccs1`, the entry is “inactive”; as for `COCc1nnc(SCC(=O)NC(C)c2ccccc2)n1-c1ccccc1` (configuration not stated), “inactive”. Turning to `c1ccc2nc(-c3nc4ccccc4[nH]3)ccc2c1`, the augmentation entry is “inactive”. To `COC(=O)c1ccc(Cl)c(NC(C)=O)c1` belongs 82.8% (active). Take `Cc1ccc(NC(=O)CSc2nnc(CSc3nc(C)cc(C)n3)n2Cc2ccco2)c(C)c1`: the augmentation entry was “inactive”. As for `Cc1ccnc(SCCn2c(N3CCCCC3)nc3c2c(=O)n(C)c(=O)n3C)n1`, the augmentation entry was “inactive”. Turning to `CCOc1ccc(N(C(C)=O)C2C=CS(=O)(=O)C2)cc1` (configuration not stated), the augmentation entry is “inactive”. For `CC(C)NC(=O)CSc1nc2ccccc2n1-c1ccccc1`, the augmentation entry was “inactive”. As for `CCn1c(=S)ccc2ccc(OC)cc21`, the augmentation entry was “inactive”. For the compound `CN(CCNC(=O)c1ccc(N2CCCC2=O)cc1)CCc1ccccc1`, the augmentation entry was “inactive”. As for `O=C(NCCN1CCOCC1)NC1(C(F)(F)F)Oc2ccc(Cl)cc2O1` (configuration not stated), the entry is “inactive”; as for `Cn1cccc1-c1nc2ccc(NC(=O)c3ccco3)cc2[nH]1`, 65.1%; as for `Cc1cccc(NC(=O)CC2CCC2)c1`, “inactive”.

As to `O=C(Nc1ccc2nc(-c3cccs3)[nH]c2c1)c1ccco1`, the augmentation was 72.4% (active). As for `CC(=O)N1C(=O)C2(C(C#N)=C(N)Oc3cc(C)oc(=O)c32)c2ccccc21` (configuration not stated), the augmentation result is “inactive”. `COc1ccc(S(=O)(=O)NCCCN2CCOCC2)c2ccccc12`: the augmentation result was “inactive”.

The values above are taken from PubChem BioAssay AID455 (Sanford-Burnham Center for Chemical Genomics, 2006).
